Measurements published in PubChem BioAssay (NCATS).
Several values for one entry are separate records, joined by “and”; a condition that tells them apart may be missing. Identical values can stand only once. Inconclusive results are not listed. More than one record can exist for a structure, and the calls need not agree. Activity calls are given as the source filed them. Unless noted, the call rests on the fitted dose curve.

These compounds were tested against Estrogen receptor (Homo sapiens) (UniProt P03372) (assay: qHTS assay for small molecule antagonists of estrogen receptor alpha signaling (AID 588513; active means well fitted curve in the direction sought with a large enough effect in the signal ratio, with a control signal flat, not every such curve was filed as active; the % refers to the signal ratio; further: potency means the concentration at half of the fitted maximal effect; on activity, negative = inhibition: on the % scale 0 is the no-effect control and ±100 the full control effect)). Conditions: ER-alpha-UAS-bla HEK293, beta-lactamase ratio, antagonist mode; series mostly up to 76.9 µM; activity, negative = inhibition: at the top concentration.
Method in brief: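 Antagonist-mode qHTS in ER-alpha-UAS-bla HEK 293 cells: compound titration, 0.5nM estradiol for 18 h, CCF4 fluorescence, Hill-derived IC50.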

Estrogen receptor (Homo sapiens), sequence (P03372 whole entry, looked up): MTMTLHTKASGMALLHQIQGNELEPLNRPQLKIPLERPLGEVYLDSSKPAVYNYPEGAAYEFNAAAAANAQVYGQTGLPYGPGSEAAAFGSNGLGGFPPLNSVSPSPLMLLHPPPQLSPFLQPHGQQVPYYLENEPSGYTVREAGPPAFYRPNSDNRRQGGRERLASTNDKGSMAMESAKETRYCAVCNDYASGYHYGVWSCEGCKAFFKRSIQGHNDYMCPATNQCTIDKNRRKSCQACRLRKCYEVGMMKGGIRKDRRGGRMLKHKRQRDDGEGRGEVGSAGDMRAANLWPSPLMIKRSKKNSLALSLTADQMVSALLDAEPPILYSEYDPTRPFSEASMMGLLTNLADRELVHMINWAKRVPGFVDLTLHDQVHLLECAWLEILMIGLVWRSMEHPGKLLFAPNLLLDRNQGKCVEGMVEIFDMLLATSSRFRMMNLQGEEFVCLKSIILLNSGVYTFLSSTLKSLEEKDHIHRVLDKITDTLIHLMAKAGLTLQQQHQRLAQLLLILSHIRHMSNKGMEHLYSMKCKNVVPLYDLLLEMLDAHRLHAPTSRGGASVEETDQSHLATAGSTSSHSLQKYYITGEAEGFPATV

Question: With `NCCN` as the compound, how does the “activity, negative = inhibition” value read?
Answer: 4.98% (inactive)

Question: For `CC/C=C\C/C=C\C/C=C\CCCCCCCC(=O)O`, which “activity, negative = inhibition” value is on record?
Answer: -2.85% (inactive)

Question: For `CCCCC(CC)COS(=O)(=O)O` (centres undefined), which “activity, negative = inhibition” value is on record?
Answer: -48.8% (inactive)

Question: With `Cc1ccc(S(=O)(=O)O)cc1C` as the compound, how does the “activity, negative = inhibition” value read?
Answer: -4.34% (inactive)

Question: How did the “activity, negative = inhibition” value turn out when `Oc1cccc(O)c1O` was run?
Answer: 6.2% (inactive)

Question: How did the Potency turn out when `OCC(O)CO` was run?
Answer: inactive

Question: With `OCl` as the compound, how does the “activity, negative = inhibition” value read?
Answer: 15.1% [at 36 µM] (inactive)

Question: For `OB(O)O`, which Potency is on record?
Answer: inactive

Question: `COC(=O)c1ccccc1O` was tested. Which Potency did it give?
Answer: inactive

Question: With `Cc1ccc(S(=O)(=O)NCl)cc1` as the compound, how does the “activity, negative = inhibition” value read?
Answer: 4.33% (inactive)

Question: Which “activity, negative = inhibition” value does the source give for `Nc1ncnc2c1ncn2[C@H]1CC[C@@H](CO)O1` here?
Answer: -17.2% (inactive)

Question: For `[O-][N+](=Nc1ccccc1)c1ccccc1`, which “activity, negative = inhibition” value is on record?
Answer: 31.9% (inactive)

Question: With `CC(C)O` as the compound, how does the “activity, negative = inhibition” value read?
Answer: 27.2% [at 36 µM] (inactive)

Question: `C[C@H](CCC(=O)O)[C@H]1CC[C@H]2[C@@H]3[C@H](O)C[C@@H]4C[C@H](O)CC[C@]4(C)[C@H]3C[C@H](O)[C@]12C` was tested. Which “activity, negative = inhibition” value did it give?
Answer: 20.9% (inactive)

Question: For `O=c1n(CC2CO2)c(=O)n(CC2CO2)c(=O)n1CC1CO1` (centres undefined), which “activity, negative = inhibition” value is on record?
Answer: -21% (inactive)

Question: `c1ccc2ccccc2c1` was tested. Which Potency did it give?
Answer: inactive

Question: How did the Potency turn out when `Nc1ccc(N=Nc2ccccc2)c(N)n1` was run?
Answer: inactive and 35.5 µM [inhibitor] (active)

Each compound was assayed against Estrogen receptor (Homo sapiens) (UniProt P03372) (assay: qHTS assay for small molecule agonists of estrogen receptor alpha signaling (AID 588514; further: nearly all actives have a fitted effect of over 70% in size; further: potency means the concentration at half of the fitted maximal effect;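 on activation: 0% = vehicle only and 100% = reference agonist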)). Conditions: ER-alpha-UAS-bla HEK293, beta-lactamase ratio, 18 h; series mostly up to 76.8 µM; activation: at the top concentration.
Method in brief: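 Efficacy is expressed against 20 nM 17-beta-estradiol (100%) and DMSO basal (0%); EC50 from Hill equation. Assay: beta-lactamase reporter in ER-alpha-UAS-bla HEK 293 cells, 18 h compound incubation, CCF4 detection.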

Question: Which Potency does the source give for `NCCN` here?
Answer: 0.199 µM (active)

Question: `OC[C@H]1O[C@@](CO)(O[C@H]2O[C@H](CO)[C@@H](O)[C@H](O)[C@H]2O)[C@@H](O)[C@@H]1O` was tested. Which “activation” value did it give?
Answer: -4.94% (inactive)

Question: `CC/C=C\C/C=C\C/C=C\CCCCCCCC(=O)O` was tested. Which “activation” value did it give?
Answer: -3.23% (inactive)

Question: With `CCCCC(CC)COS(=O)(=O)O` (centres undefined) as the compound, how does the “activation” value read?
Answer: 8.04% (inactive)

Question: `CO[C@@H]1[C@H](OC(=O)/C=C/C=C/C=C/C=C/C(=O)O)CC[C@]2(CO2)[C@H]1[C@@]1(C)O[C@@H]1CC=C(C)C` was tested. Which “activation” value did it give?
Answer: 11.2% (inactive)

Question: Which “activation” value does the source give for `Cc1ccc(S(=O)(=O)O)cc1C` here?
Answer: -3.02% (inactive)

Question: Which Potency does the source give for `Oc1cccc(O)c1O` here?
Answer: 8.91 µM (active)

Question: For `OCC(O)CO`, which Potency is on record?
Answer: inactive

Question: For `OCl`, which “activation” value is on record?
Answer: 2.67% (inactive)

Question: How did the Potency turn out when `COC(=O)c1ccccc1O` was run?
Answer: inactive

Question: `Cc1ccc(S(=O)(=O)NCl)cc1` was tested. Which “activation” value did it give?
Answer: -1.31% (inactive)

Question: With `Nc1ncnc2c1ncn2[C@H]1CC[C@@H](CO)O1` as the compound, how does the Potency read?
Answer: inactive

Question: How did the Potency turn out when `CC(C)CCCCCCc1ccc(O)cc1` was run?
Answer: 2.51 µM (active)

Question: How did the “activation” value turn out when `[O-][N+](=Nc1ccccc1)c1ccccc1` was run?
Answer: 5.91% (inactive)

Question: How did the “activation” value turn out when `CC(C)O` was run?
Answer: 1.72% (inactive)

Question: How did the “activation” value turn out when `C[C@H](CCC(=O)O)[C@H]1CC[C@H]2[C@@H]3[C@H](O)C[C@@H]4C[C@H](O)CC[C@]4(C)[C@H]3C[C@H](O)[C@]12C` was run?
Answer: -8% (inactive)

Question: `c1ccc2ccccc2c1` was tested. Which Potency did it give?
Answer: inactive

Each compound was assayed against Androgen receptor (Homo sapiens) (UniProt P10275) (assay: qHTS assay for small molecule agonists of androgen receptor signaling (AID 588515; active means well fitted curve in the direction sought with a large enough effect in the signal ratio, with a control signal flat; the % refers to the signal ratio; further: on the % scale 0 is the no-effect control and ±100 the full control effect)). Conditions: AR-UAS-bla HEK293, beta-lactamase ratio, agonist 16 h; stronger effect = higher value.
Method in brief: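 Stimulation of an AR-responsive β-lactamase reporter in GripTite HEK293 cells was measured after 16 h compound exposure at 37 °C, via CCF4 fluorescence after 2 h RT. EC50 from Hill fits, normalized to R1881 at 30 nM.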

Androgen receptor (Homo sapiens), sequence (P10275 whole entry, looked up): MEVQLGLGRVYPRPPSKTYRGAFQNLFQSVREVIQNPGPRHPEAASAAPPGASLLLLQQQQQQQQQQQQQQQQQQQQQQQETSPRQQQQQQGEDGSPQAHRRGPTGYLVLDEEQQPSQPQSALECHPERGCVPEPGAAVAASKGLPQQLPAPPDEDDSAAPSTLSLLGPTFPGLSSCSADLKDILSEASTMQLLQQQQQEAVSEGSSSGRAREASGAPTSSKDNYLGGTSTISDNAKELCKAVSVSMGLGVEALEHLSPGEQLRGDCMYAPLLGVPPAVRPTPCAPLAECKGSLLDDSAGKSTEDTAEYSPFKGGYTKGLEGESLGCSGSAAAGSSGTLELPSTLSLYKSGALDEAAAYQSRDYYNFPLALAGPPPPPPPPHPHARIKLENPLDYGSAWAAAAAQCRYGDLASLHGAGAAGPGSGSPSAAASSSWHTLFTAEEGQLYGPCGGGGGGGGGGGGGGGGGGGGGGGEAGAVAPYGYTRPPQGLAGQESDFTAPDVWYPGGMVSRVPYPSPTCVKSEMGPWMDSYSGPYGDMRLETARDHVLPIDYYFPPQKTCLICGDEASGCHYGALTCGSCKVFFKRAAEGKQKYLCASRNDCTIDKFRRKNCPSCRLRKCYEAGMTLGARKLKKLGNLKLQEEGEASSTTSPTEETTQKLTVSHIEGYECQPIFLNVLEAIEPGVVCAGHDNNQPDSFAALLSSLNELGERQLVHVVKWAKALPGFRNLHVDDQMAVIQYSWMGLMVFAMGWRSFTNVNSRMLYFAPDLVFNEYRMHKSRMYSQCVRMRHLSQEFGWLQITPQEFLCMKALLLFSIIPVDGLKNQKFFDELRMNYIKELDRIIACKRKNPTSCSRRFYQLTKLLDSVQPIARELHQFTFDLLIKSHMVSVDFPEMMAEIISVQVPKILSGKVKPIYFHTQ

Question: For `C=C1C(CCl)(CCl)C2(Cl)C(Cl)C(Cl)C1(Cl)C2(Cl)Cl` (centres undefined), which activation is on record?
Answer: -14.5% (inactive)

Question: Which activation does the source give for `CCCCCCCCCCCCCCCCCC(=O)OC[C@@H](O)[C@H]1OC[C@H](O)[C@H]1O` here?
Answer: 14.2% (inactive)

Question: `CC(C)[C@@H]1CC[C@@H](C)C[C@H]1O` was tested. Which activation did it give?
Answer: 9.8% (inactive)

Each compound was assayed against Glucocorticoid receptor (Homo sapiens) (UniProt P04150) (assay: qHTS assay for small molecule antagonists of glucocorticoid receptor signaling (AID 588533; active means well fitted inhibition curve with a large enough effect in the signal ratio, with a control signal flat, not every such curve was filed as active; the % refers to the signal ratio;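 further: cells stimulated with 2 nM dexamethasone as agonist; on the % scale 0 is the no-effect control and ±100 the full control effect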)). Conditions: HeLa MMTV-bla, GRE beta-lactamase ratio, antagonist mode, 18 h; series mostly up to 76.8 µM; activity change, negative = inhibition: at the top concentration.
Method in brief: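 Antagonist-mode qHTS: compound titrations added to GRE-bla HeLa cells, then dexamethasone 2 nM final; 18 h, 37 C. CCF4 FRET fluorescence normalized to dexamethasone and DMSO; IC50 from Hill fit.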

Glucocorticoid receptor (Homo sapiens), sequence (P04150 whole entry, looked up): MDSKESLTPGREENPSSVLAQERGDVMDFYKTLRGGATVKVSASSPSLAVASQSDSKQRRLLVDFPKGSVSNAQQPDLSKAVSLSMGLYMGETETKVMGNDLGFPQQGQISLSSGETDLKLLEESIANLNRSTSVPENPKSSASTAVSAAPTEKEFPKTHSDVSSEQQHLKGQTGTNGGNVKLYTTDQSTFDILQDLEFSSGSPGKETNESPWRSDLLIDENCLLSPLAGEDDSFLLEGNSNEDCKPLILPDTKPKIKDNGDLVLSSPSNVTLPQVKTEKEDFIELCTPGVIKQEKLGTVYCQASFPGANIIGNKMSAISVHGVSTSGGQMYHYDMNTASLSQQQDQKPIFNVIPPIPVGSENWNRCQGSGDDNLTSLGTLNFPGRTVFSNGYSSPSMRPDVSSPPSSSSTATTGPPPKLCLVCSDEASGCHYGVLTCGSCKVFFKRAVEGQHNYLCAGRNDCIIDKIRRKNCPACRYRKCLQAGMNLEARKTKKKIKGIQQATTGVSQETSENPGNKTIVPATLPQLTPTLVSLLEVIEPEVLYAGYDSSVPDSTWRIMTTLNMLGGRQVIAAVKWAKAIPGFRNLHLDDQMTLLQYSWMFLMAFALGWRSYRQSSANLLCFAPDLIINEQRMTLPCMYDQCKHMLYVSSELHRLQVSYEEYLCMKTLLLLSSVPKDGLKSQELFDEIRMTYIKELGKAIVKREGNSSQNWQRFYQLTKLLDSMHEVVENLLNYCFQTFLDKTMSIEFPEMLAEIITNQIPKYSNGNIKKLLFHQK

Question: With `CCOC(C)OCC` as the compound, how does the “activity change, negative = inhibition” value read?
Answer: 10.2% (inactive)

Question: With `ClC(Cl)Cl` as the compound, how does the “activity change, negative = inhibition” value read?
Answer: 3.52% (inactive)

Question: Which “activity change, negative = inhibition” value does the source give for `CC1=CC(=O)NS(=O)(=O)O1` here?
Answer: 2.98% (inactive)

Question: `CO[C@@H]1[C@H](OC(=O)/C=C/C=C/C=C/C=C/C(=O)O)CC[C@]2(CO2)[C@H]1[C@@]1(C)O[C@@H]1CC=C(C)C` was tested. Which “activity change, negative = inhibition” value did it give?
Answer: -26.7% (inactive)

Question: With `CO/N=C(/C(=O)N[C@@H]1C(=O)N2C(C(=O)O)=C(COC(N)=O)CS[C@H]12)c1ccco1` as the compound, how does the “activity change, negative = inhibition” value read?
Answer: 12.2% (inactive)

Question: For `Cc1ccc(S(=O)(=O)O)cc1C`, which “activity change, negative = inhibition” value is on record?
Answer: 5.66% (inactive)

Question: How did the “activity change, negative = inhibition” value turn out when `CCCCC` was run?
Answer: 23.6% (inactive)
